NR1D1 modulator = modulators of human Rev-erb alpha DNA binding; P20393; Rev-erbα–FITC-DNA binding, fluorescence polarization, 90 min; activity, % at 10 µM; 370,000 compounds, 0.79% hits; AID 1259318;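 active = activity above about 14%, limit read from the data; passing the limit was not always enough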;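 note: 0% = DMSO wells with 35 nM protein and 100% = DMSO wells with 750 nM protein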
PG9 Ab binder = small molecules binding HIV-1 gp120 antibody PG9; TR-FRET gp120-PG9 antibody binding; inhibition, % at 6.7 µM; 360,000 compounds, 0.43% hits; AID 624416; in the data active = inhibition above about 8.5%
SKN-1 inh = inhibitors of C. elegans SKN-1; C. elegans VP596 Pgst-4::GFP/RFP ratio, acrylamide-induced, 24 h; 360,000 compounds, 0.49% hits; inhibition, % at 21.8 µM;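 active = interference check ratio from 0.5 to 1.5 plus GFP to RFP signal ratio inhibition reaching or exceeding a fixed threshold, cut at about 30% in these data, passing the limit was not always enough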
EP2 antag = blocks the human prostaglandin E2 receptor EP2; inhibition, % at 25 µM; AID 1422; P43116; 260,000 compounds, 0.52% hits; C6 glioma cells expressing human EP2, cAMP TR-FRET; cells stimulated with saturating PGE2;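 active = percent inhibition above 40 after rounding to a whole number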;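 note: rat C6 glioma host cells with rolipram phosphodiesterase inhibitor present; the protocol text gives 20 µM as final concentration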
Target sequence (P43116 whole entry, looked up): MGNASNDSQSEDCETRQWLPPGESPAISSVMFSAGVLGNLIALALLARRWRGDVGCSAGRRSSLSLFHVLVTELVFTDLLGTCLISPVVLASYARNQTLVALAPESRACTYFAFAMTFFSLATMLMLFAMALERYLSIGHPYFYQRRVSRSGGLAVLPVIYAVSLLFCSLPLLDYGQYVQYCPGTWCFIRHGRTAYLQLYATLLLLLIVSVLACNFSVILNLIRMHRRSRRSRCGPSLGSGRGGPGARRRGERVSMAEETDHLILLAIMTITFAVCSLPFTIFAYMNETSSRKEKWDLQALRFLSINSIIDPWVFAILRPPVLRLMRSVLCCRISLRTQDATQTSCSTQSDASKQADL
RAM inhibit = inhibitors of the yeast RAM network | S. cerevisiae dse1pr::URA3 reporter, 5-FOA growth OD615, 2 d; analog-sensitive cbk1-as2 kinase mutant strain | inhibition, % at 50 µM | 190,000 compounds, 1.8% hits | AID 868;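 active = inhibition above a set limit, 3 SD over mean compound inhibition, cut at about 8.4% in these data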;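 note: 0% = DMSO-only wells with no growth and 100% = 10 µM 1-NA-PP1 full growth; inhibition rescues growth on 5-FOA so higher OD means more RAM inhibition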
EP2 mod = modulators of human EP2 prostaglandin E2 receptor | P43116 | EP2-expressing cells, cAMP HTRF FRET, PGE2 co-stimulation | induction, % at 25 µM | 260,000 compounds, 0.83% hits | AID 940;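 active = compounds whose cAMP rise, as percent of the full-agonist control response, exceeds 60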;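 note: rat C6 glioma line stably carrying human EP2 under a CMV promoter; the protocol text gives 20 µM as final concentration; 100% = response of wells given 1 µM PGE2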
NR1D1 mod conf = confirmation of modulators of human Rev-erb alpha DNA binding. shares compounds with NR1D1 modulator. activation, % at 25 µM. AID 1259319. 3,000 compounds, 61% hits. Rev-erb alpha FITC-DNA binding, fluorescence polarization, 90 min;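 active = activation at or above a set limit, or at least 3 SD above the negative control mean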;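 note: 0% = 35 nM protein with DMSO and 100% = 750 nM protein high control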
RORg counter = counter-screen for Rev-erb alpha modulators: RORgamma DNA binding; 910 compounds, 8% hits; shares compounds with NR1D1 modulator; AID 1259320; IC50, µM; purified RORgamma protein-FITC-DNA binding, fluorescence polarization;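 active = Compounds whose fitted half-maximal concentration for disrupting protein-DNA binding is below 10 micromolar; the record names Rev-erb in its text, so the target is in doubt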
* marks the source's active call; other numbers are inactive results. Rows were chosen to be rich in hits. Some 2.9% of all compounds tested hit in one or more screens of this group.

`O=C(Nc1cc(Sc2nc3ccccc3s2)cc([N+](=O)[O-])c1)c1ccccc1` gave NR1D1 modulator 4, PG9 Ab binder 0, SKN-1 inh 17, EP2 antag 6, RAM inhibit 5 and EP2 mod -48.
`N=C1C(c2nc(-c3ccc(Br)cc3)cs2)=C(O)CN1NC(=O)c1ccc([N+](=O)[O-])cc1` gave NR1D1 modulator -2, PG9 Ab binder -4, SKN-1 inh 5, EP2 antag 5, RAM inhibit 3 and EP2 mod -13.
Screening Cc1ccc[n+](-c2nc([O-])sc2/C=N/Nc2ccc([N+](=O)[O-])cc2)c1 returned NR1D1 modulator 26*, PG9 Ab binder -4, SKN-1 inh 17, EP2 antag 8, EP2 mod -8 and NR1D1 mod conf 14.
Screening CN1C(=O)c2cccc(NCCCN3C(=O)c4ccccc4C3=O)c2C1=O returned NR1D1 modulator 46*, PG9 Ab binder -1, SKN-1 inh -7, EP2 antag 21, RAM inhibit 1, EP2 mod 6 and NR1D1 mod conf 19*.
Screening COC(=O)c1c(NC(=O)C2CCCCC2)sc(C(=O)Nc2ccccc2OC)c1C returned EP2 antag 5 and EP2 mod 19.
`CN(C)c1ccc(N=Nc2ccccc2C(=O)OCC(=O)N2CCCC2)cc1` gave NR1D1 modulator 36*, PG9 Ab binder -8, SKN-1 inh 11, EP2 antag 4, RAM inhibit 1, EP2 mod 4, NR1D1 mod conf 40* and RORg counter 1.2*.
`CCCN1CCCc2ccccc21` gave NR1D1 modulator 3, PG9 Ab binder 0, SKN-1 inh 11, EP2 antag 12, RAM inhibit 1 and EP2 mod 13.
Screening COCCOC(=O)c1[nH]c2c(c1C)C(=O)C(C(=O)OC)C(C)C2 (stereo not drawn) returned NR1D1 modulator 8, PG9 Ab binder -1, SKN-1 inh -3, EP2 antag 6, RAM inhibit 1 and EP2 mod 28.
COC(=O)CSc1nc(N2CCOCC2)nc(N2CCOCC2)n1 was read as EP2 antag 11 and EP2 mod -28.
For Cc1c(C(=O)OCC(=O)Nc2ccc(S(N)(=O)=O)cc2)oc2c1ccc1ccccc12 the results were NR1D1 modulator 16*, PG9 Ab binder 5, SKN-1 inh 8, EP2 antag 2, RAM inhibit 4, EP2 mod -18 and NR1D1 mod conf 18.
COc1cc(C)ccc1OCCOc1cc(C)ccc1Cl was read as NR1D1 modulator 1, PG9 Ab binder 1, SKN-1 inh 0, EP2 antag 16, RAM inhibit 4 and EP2 mod -10.
For O=c1[nH]c(-c2ccccc2F)nc2c1sc(=S)n2Cc1ccccc1 the results were NR1D1 modulator 24*, PG9 Ab binder -3, SKN-1 inh 5, EP2 antag 5, RAM inhibit 5, EP2 mod 17 and NR1D1 mod conf 2.
`CCC(=O)Oc1c(OC)cc(/C=C2\N=C(c3ccc(C(C)(C)C)cc3)OC2=O)cc1OC` gave EP2 antag 4 and EP2 mod 10.
O=C(NN1C(=O)/C(=C/c2ccc(O)c([N+](=O)[O-])c2)SC1=S)c1ccccc1Cl was read as NR1D1 modulator 17*, PG9 Ab binder -2, SKN-1 inh 6, EP2 antag 10, RAM inhibit 3, EP2 mod 11 and NR1D1 mod conf 28*.
COc1ccc(Cn2ccc3ccc(-c4ccc5ccn(C(=O)c6ccccc6C)c5c4)cc32)cc1 was read as NR1D1 modulator 5.
Screening CCN(CC(=O)Nc1c(F)cccc1F)C(=O)CCc1nc2cc(S(=O)(=O)N(C)C)ccc2n1CC returned NR1D1 modulator 3, PG9 Ab binder 0 and SKN-1 inh -13.
For COc1ccccc1NC(=O)COC(=O)c1c(NC(C)=O)sc(C)c1C the results were NR1D1 modulator 19*, PG9 Ab binder -2, SKN-1 inh 7 and NR1D1 mod conf 6.
For CCOC(=O)c1c(NC(=O)C2CCCO2)sc(C(N)=O)c1C (stereo not drawn) the results were NR1D1 modulator -7, PG9 Ab binder 0, SKN-1 inh 11, EP2 antag 2, RAM inhibit 0 and EP2 mod -6.
Cc1ccc(OCC(=O)Nc2sc(C)c(C)c2C(N)=O)c(C)c1 was read as EP2 antag 8 and EP2 mod -23.
`COc1ccc(Cc2nc3ccccc3n2CC(=O)N/N=C/c2ccc(C)cc2O)cc1OC` gave NR1D1 modulator 34*, PG9 Ab binder -1, SKN-1 inh 10, EP2 antag 8, RAM inhibit 0, EP2 mod 5, NR1D1 mod conf 45* and RORg counter >40.
`CCc1ccc(NC(=O)CCc2nc3sc4c(c3c(=O)[nH]2)CCCC4)cc1` gave NR1D1 modulator 19*, PG9 Ab binder 7, SKN-1 inh 16 and NR1D1 mod conf 7.
`Cc1ccc(-n2c(CSc3nc(C)cc(C)n3)nnc2SCC(=O)N2CCCCC2)cc1` gave EP2 antag 5 and EP2 mod -109.
For CNC(=S)N(Cc1ccc(OC)cc1)Cc1cc2cc(C)ccc2[nH]c1=O the results were NR1D1 modulator 40*, PG9 Ab binder 0, SKN-1 inh -6, EP2 antag 21, RAM inhibit 8.5*, EP2 mod 22 and NR1D1 mod conf 25*.
Screening COc1ccccc1C1CC(=O)NC(C)=C1C(=O)OC(C)C (stereo not drawn) returned NR1D1 modulator 22*, PG9 Ab binder 0, SKN-1 inh 7, EP2 antag 7, RAM inhibit 2, EP2 mod 9 and NR1D1 mod conf 2.
`CC(=O)Nc1sc(C)c(C)c1C(=O)OCC(=O)N(Cc1ccccc1)C(C)C` gave NR1D1 modulator 42*, PG9 Ab binder -2, SKN-1 inh 7, NR1D1 mod conf 32* and RORg counter >40.
For COc1cc(/C=N/NC(N)=O)ccc1OC(=O)c1cccs1 the results were NR1D1 modulator 0, PG9 Ab binder -2, SKN-1 inh 2, EP2 antag 4, RAM inhibit 3 and EP2 mod 17.
Brc1ccc(-c2nn3c(-c4ccccc4)nnc3s2)cc1 was read as NR1D1 modulator 34*, NR1D1 mod conf 71* and RORg counter 2.9*.
`CCC(C)(C)n1nnnc1C(c1cccc(OC)c1OC)N1CCN(c2ccc(F)cc2)CC1` (stereo not drawn) gave EP2 antag 10 and EP2 mod 24.
For COCC(=O)NC1CC(C)(C)Cc2c1cnn2-c1ccc(C)cc1 (stereo not drawn) the results were EP2 antag 6 and EP2 mod -6.
